The text below walks through data of PubChem BioAssay AID540299 (ICCB-Longwood Screening Facility, Harvard Medical School, 2011).

“And” between values parts separate entries of the source, which are not always exact repeats. Equal values may be shown once. About 440 (0.44%) of roughly 100,000 compounds were called active. Cut-off read from the data, not from the text of the source: active = inhibition above about 21% (passing the limit was not always enough); inactive = the rest. The entries come from a sample that favours actives as a whole. Where a structure was tested more than once in an assay, its records may differ in their call.

Sequence of 1,4-dihydroxy-2-naphthoyl-CoA synthase (Mycobacterium tuberculosis (strain ATCC 25618 / H37Rv)) (P9WNP5 whole entry, looked up): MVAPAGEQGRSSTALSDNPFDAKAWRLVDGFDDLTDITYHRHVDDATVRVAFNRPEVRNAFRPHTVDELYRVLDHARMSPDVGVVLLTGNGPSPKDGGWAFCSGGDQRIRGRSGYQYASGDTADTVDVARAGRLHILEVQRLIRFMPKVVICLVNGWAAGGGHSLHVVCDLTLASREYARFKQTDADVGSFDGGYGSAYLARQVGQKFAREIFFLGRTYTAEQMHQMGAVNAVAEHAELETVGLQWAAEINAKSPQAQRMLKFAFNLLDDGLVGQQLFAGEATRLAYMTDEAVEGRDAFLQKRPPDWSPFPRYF

This assay concerns the target 1,4-dihydroxy-2-naphthoyl-CoA synthase (Mycobacterium tuberculosis (strain ATCC 25618 / H37Rv)) (UniProt P9WNP5). Briefly: M. tuberculosis MenB inhibitors, primary screen, biochemical, absorbance (AID 540299). The settings on record: MenB enzyme assay, absorbance read-out; stronger effect = higher value; concentration not given here.
As a reminder, the inhibition is the drop in the measured response relative to a control, in per cent. `CCCC(=O)N1CCN(c2ccc(NC(=O)c3cccc(C)c3OC)cc2Cl)CC1`: the inhibition was -14.8% (inactive).
As for `O=S1(=O)CCC(NC2CCCCC2)C1` (centres undefined), the inhibition was 49.9% (active).
The value for `O=c1c(O)coc(CO)c1C(Nc1ccccn1)c1ccccc1O` (centres undefined) was -8.94% (inactive); that for `CCSc1nnc(C2CCN(CC(=O)Nc3ccc(N4CCCCCC4)cc3)CC2)n1C` was -53.3% (inactive).
For `Fc1ccc(C=Nc2ccc3c(c2)OCO3)cc1`, the inhibition is 10.6% (inactive).
Then `Cc1ccc(NC(=O)CC(C)S(=O)(=O)c2ccc3c(c2)SCC(=O)N3)cc1` (centres undefined), with -27.7% (inactive); and `CN(CC(=O)Nc1ccccc1SCC#N)Cc1ccc(-c2ccc(Br)cc2)o1`, with 30.3% (active); and `OC(COc1ccc(Cl)cc1)C(O)C(O)c1cnn(-c2ccccc2)n1` (centres undefined), with -25.4% (inactive).
With `O=C(Nc1ccccc1)c1ccco1`, the inhibition was -38.1% (inactive).
Then `CC(=O)NC1C(Oc2ccccc2)OC(CO)C(O)C1O` (centres undefined), with -6.61% (inactive).
The value for `COc1ccc(OCCOc2cccc(N)c2)cc1` was -98.6% (inactive).
`Cc1ccc2c(c1)c1c3n2CCN(C2CCO2)C3CCC1` (centres undefined): the inhibition is -8.76% (inactive).
Consider `CC(C)(C)c1oc2cc(Br)c(O)cc2c1C(=O)O`, for which the inhibition is -32.6% (inactive).
The value for `O=C(COn1nnc2ccccc21)N1CCC(Cc2ccccc2)CC1` was -32.5% (inactive); that for `O=C1C2N=NN(CC(=O)N(c3ccccc3)c3ccccc3)C2C(=O)N1c1ccc(Cl)cc1` (centres undefined) was -6.55% (inactive); that for `CC(Sc1nnc(COc2ccccc2)n1-c1ccccc1)C(=O)O` (centres undefined) was 44.3% (active).
The value for `CCC(=O)c1c(O)ccc2c(C)cc(=O)oc12` was 2.91% (inactive); that for `Cc1ccc2c(c1)cc(CN(Cc1ccco1)C(=O)c1ccccc1)c1nnnn12` was 32.8% (active); that for `O=C(OCc1ccc(-c2cc(C(F)(F)F)cc(C(F)(F)F)c2)o1)c1ccc2c(c1)CCO2` was -6.53% (inactive).
Then `Fc1ccc(CNCc2ccccn2)cc1`, with -6.84% (inactive); and `CC1CCNC(c2cccn2C)CC1` (centres undefined), with -2.11% (inactive); and `Cc1ccc(Cn2c(=O)c3ccccc3n3c(SCC(=O)N(C(C)C)C(C)C)nnc23)cc1`, with -3.38% (inactive).
For the compound `COc1ccc2nc(SC)[nH]c2c1`, the inhibition is 0.13% (inactive).
Regarding `COc1ccc(C(=O)OCc2ccccn2)cc1`, the inhibition is -2.18% (inactive).
Then `NS(=O)(=O)c1ccc(NC(=O)Cc2ccccc2F)cc1`, with -21.5% (inactive).
Consider `C1CCC(NC2CCCC2)C1`, for which the inhibition is -21.1% (inactive).
On to `Cn1nnc(C(O)CNCc2ccc(F)cc2)n1` (centres undefined), for which the inhibition was 29.6% (active).
Take `O=C(O)CSc1nnc(COc2ccc(Cl)cc2)n1-c1ccc(Br)cc1`: the inhibition is -31.3% (inactive).
With `CC1CCCCN1CC(=O)Nc1cc(C(C)(C)C)nn1-c1ccccc1` (centres undefined), the inhibition is 7.46% (inactive).
The value for `CCOC(CSc1nnc2c3ccccc3n(CC)c2n1)OCC` was -14% (inactive); that for `CCN1C(=O)C2C(c3cccs3)NC(C)(C(=O)OC)C2C1=O` (centres undefined) was 15.1% (inactive); that for `CN1C(=O)c2cccc(NC(=O)c3ccccc3)c2C1=O` was -46.4% (inactive).
The value for `CCCNC(=O)c1cc(C(C)C)on1` was -9.37% (inactive); that for `Cc1oc(-c2ccc(Cl)cc2)nc1CSCC(=O)N1CCc2ccccc21` was 8.32% (inactive); that for `CCOC(=O)c1cnc2cc(C(F)(F)F)ccc2c1N1CCCCCC1` was -32.7% (inactive).
Then `Clc1ncn(CCOc2ccccc2)c1Cl`, with 3.99% (inactive).
Regarding `Cc1ccc(NC(=O)c2nc[nH]c2C(=O)N2CCCCC2)c(C(=O)c2ccccc2)c1`, the inhibition is 39.3% (active) and -17.8% (inactive).
The value for `C=CCN(CC=C)C(=O)CSc1nnnn1-c1ccc(C)cc1C` was -1.92% (inactive); that for `COc1cccc2c(C)nc(NC3=NCN(CC4CCCO4)CN3)nc12` (centres undefined) was -8.02% (inactive).
On to `O=C(COc1ncnc2c1cnn2-c1ccccc1)N1CCc2ccccc21`, for which the inhibition was -28.4% (inactive).
The value for `C(=C\c1ccccc1)/CNCCCN1CCOCC1` was -52.5% (inactive); that for `O=C(O)c1ccc2[nH]c(=O)c(=O)[nH]c2c1` was 6.67% (inactive) and 1.98% (inactive); that for `C=CCSc1nnc(NC(=O)CSc2nc(C)cc(=O)[nH]2)s1` was -17% (inactive).
Then `O=C(O)CC(c1ccccc1)c1cc(Cl)ccc1O` (centres undefined), with 2.19% (inactive); and `Oc1ccc(SSc2ccc(O)cc2)cc1`, with 40.7% (active); and `Cc1ccc2oc(=O)c3cnn(CC(=O)n4c(C)cc5ccccc54)c3c2c1`, with -3.43% (inactive).
Then `CCn1c(SCc2cc(=O)n3ccsc3n2)nnc1-c1cccs1`, with 9.46% (inactive).
`Cc1cccc(-n2nnnc2SCC(=O)c2c[nH]c3ccccc23)c1`: the inhibition is -3.22% (inactive).
Consider `CCOC(=O)N1CCC(NC(=O)Cn2nc(Cc3cccnc3)c3ccccc3c2=O)CC1`, for which the inhibition is 13.3% (inactive).
Regarding `O=C(CN1CCCCC1)N1N=C(c2cccs2)CC1c1ccc(O)cc1` (centres undefined), the inhibition is -15.9% (inactive).
The value for `Cc1ccccc1Cn1nnc(-c2ccncc2)n1` was -48.5% (inactive); that for `CN1C(=O)C(C)(C)c2cc(S(=O)(=O)NCCc3ccco3)ccc21` was -23.9% (inactive).
Regarding `CC(C)c1cc(C(=O)O)on1`, the inhibition is 31.1% (active).
Turning to `O=C(c1ccccc1)N1CCN(c2cccc(Cl)c2)CC1`, the inhibition was -21% (inactive).
The value for `CN1C(C(=O)NC2CCCC2)=CC(c2cccs2)=NS1(=O)=O` was -18.8% (inactive); that for `COc1cc(OC)c(NC(=O)C2CCCN(S(=O)(=O)c3ccc4c(c3)oc(=O)n4C)C2)cc1Cl` (centres undefined) was -18.8% (inactive); that for `CC1CC(C)CN(C(=O)COC(=O)c2ccccc2NC(=O)c2ccco2)C1` (centres undefined) was 9.45% (inactive).
For `CCN(c1ccccc1)S(=O)(=O)c1ccc(Sc2nnc(-c3cccs3)n2CC2CCCO2)nc1` (centres undefined), the inhibition was -29.5% (inactive).
With `O=C(O)/C(=C/C(=O)c1ccc(F)cc1)Nc1ccc2[nH]c(=O)[nH]c2c1`, the inhibition is -9.19% (inactive).
